Measurements: PubChem BioAssay AID1745856 (National Center for Advancing Translational Sciences (NCATS), 2022)
Among all 120,000 compounds or so, about 270 (0.23%) were called active. Roughly 5% stayed inconclusive and do not appear here. Only a selection was taken, and actives are over-represented in it overall. A number with no mark means an inactive call. Calls follow the shape of the full dose curve.

Assay: Primary qHTS Assay for Foot and Mouth Disease Virus Antivirals against NCGC Sytravon and CBC Compound Libraries: Firefly Luciferase Signal; also: nearly all actives have a fitted effect of over 60% in size
Conditions: FMDV antiviral cell assay; series mostly up to 57.5 µM; activity change, negative = inhibition: at the top concentration
% is scaled to controls: 0 for no effect and ±100 for the full control effect; potency is read from the fitted curve at half-maximal effect.

| Structure (SMILES) | activity change, negative = inhibition | Potency |
| --- | --- | --- |
| COc1ccc(-c2nc(CSCC(=O)NC3CCCCCC3)c(C)o2)cc1OC | – | 14.1 µM (active) |
| O=C(NCc1ccc(F)cc1)c1cc(S(=O)(=O)C2CCS(=O)(=O)C2)ccc1F (stereo not drawn) | 17.7% | – |
| Cc1cc(-c2ccc(C)c(S(=O)(=O)N3c4ccccc4CC3C)c2)on1 (stereo not drawn) | – | 14.1 µM (active) |
| CCc1cccc(CC)c1NC(=O)CC(C)(C(=O)O)c1ccccc1 (stereo not drawn) | -1.95% | – |
| CCCCCNC(=O)CCc1c[nH]c2ccccc12 | 1.13% | – |
| CC(Sc1nnc(CCC(N)=O)n1C1CC1)C(=O)c1c[nH]c2ccccc12 (stereo not drawn) | 0.749% | – |
| Cc1ccc(N2CCN(C(=O)c3nn(C)c4c3CCc3sccc3-4)CC2)c(C)c1 | 18% | – |
| Fc1ccc(-c2ccc(CNCc3ccccc3)o2)cc1 | 136% | – |
| O=C(Nc1ncn(Cc2ccc(Cl)cc2)n1)c1ccn(COc2ccc(F)cc2F)n1 | -5.05% | – |
| CCOc1ccccc1-c1nn2c(CN3CCCCC3)nnc2s1 | -3.75% | – |
| N#Cc1ccccc1N=Cc1ccc2ccccc2c1 | 92.7% | – |
| COc1ccc(C=O)cc1OCc1c(F)cccc1Cl | 7.96% | – |
| COc1cc(OC)cc(C(NC(=O)NOCc2ccccc2)c2nccn2C)c1 (stereo not drawn) | 21.3% | – |
| Cc1cc(SCC(=O)NC(=O)NCC(C)C)nc2ccccc12 | 18.6% | – |
| Cn1c(=O)[nH]c(=O)c2c(C(=O)O)cc(C3CC3)nc21 | 3.96% | – |
| CC(C(=O)Nc1cccc(C#N)c1)n1nnc(-c2cccc(C(F)(F)F)c2)n1 (stereo not drawn) | -10.8% | – |
| Cc1cc(=O)oc2c(C)c(OCC(=O)NCCc3ccc(S(N)(=O)=O)cc3)ccc12 | -12% | – |
| N#Cc1ccccc1NC(=O)c1cnc2ccccc2n1 | 177% | – |
| Cn1ccnc1C(NC(=O)Cc1ccsc1)c1ccccc1F (stereo not drawn) | -5.78% | – |
| Cc1nc2cc(NC(C)C(=O)Nc3cccc(Cl)c3Cl)ccc2o1 (stereo not drawn) | 22% | – |
| CCOc1ccc(OCC(=O)NCCc2c[nH]c3ccccc23)cc1 | 19.4% | – |
| CCCCCNC(=O)N(C)Cc1ccc(C(=O)OC)cc1 | 21% | – |
| O=C1CC(c2cccc(Br)c2)c2c(n3c(nc4ccccc43)[nH]c2=O)N1 (stereo not drawn) | -10.9% | – |

| Structure (SMILES) | activity change, negative = inhibition | Potency |
| --- | --- | --- |
| O=S(=O)(NCC12CC3CC(CC(C3)C1)C2)c1cccs1 | 0.0354% | – |
| Cn1c(=O)[nH]c(=O)c2c1nc(NC1CCCCC1)n2CCCc1ccccc1 | -4.08% | – |
| COc1nc2ccccc2nc1N1CCC(C(=O)Nc2ccccc2F)CC1 | 1.54% | – |
| COc1ccc2c(C)c(CC(=O)Nc3nnc(C(C)C)s3)c(=O)oc2c1OC | 14.8% | – |
| Cc1noc(C)c1CS(=O)(=O)c1ccc(Cl)cc1 | -0.357% | – |
| CCC1CCCCN1S(=O)(=O)c1ccc(NC(=O)c2cc(-c3ccc(OC)cc3)on2)cc1 (stereo not drawn) | 18.9% | – |
| O=C(CN1CCN(CC(=O)Nc2ccccc2C(=O)c2ccccc2)CC1)Nc1cccc(F)c1 | -12% | – |
| CC1CCN(C(=O)c2cccnc2-c2nc3ccccc3s2)CC1 | -0.889% | – |
| CCOC(=O)c1cc(NCc2c(Cl)cccc2Cl)ccc1N1CCOCC1 | 19.6% | – |
| Cc1cccc(C)c1NC(=O)CN(C)CC(=O)NC(=O)NCc1ccccc1 | -5.49% | – |
| CC1CCCCN1C(=O)CSc1nc2ccccc2n1CCC#N (stereo not drawn) | 4.75% | – |
| COc1ccc(CN(C(=O)COc2ccc(C)cc2)c2ccccn2)cc1OC | 89.2% | – |
| Cc1c(Cl)cccc1NC(=O)Cn1cc(C(=O)c2cccs2)c2ccccc21 | – | 7.08 µM (active) |
| COc1ccccc1-c1nc(C#N)c(NCc2ccccc2)o1 | 0% | – |
| CC(=O)N1CCN(c2c([N+](=O)[O-])cnc3ccc(Br)cc23)CC1 | -9.98% | – |
| FC(F)(F)c1cnc(Sc2nnc(C3CC3)n2-c2ccccc2)c(Cl)c1 | -10.1% | – |
| COc1ccc2c(C)c(CC(=O)NCc3ccccc3Cl)c(=O)oc2c1 | 17.9% | – |
| COC(=O)c1ccc(S(=O)(=O)Nc2cccc(C(=O)OC)c2)cc1 | 6.65% | – |
| Cc1ccsc1CNC(=O)CCc1ccc(F)c(F)c1 | 58.8% | – |
| COc1ccc(C23CC4CC(CC(C4)C2)C3)cc1C(=O)NC(c1ccccc1)c1ccccc1 | -0.0842% | – |
| COC(=O)CCCn1c(C)cc(C(=O)COC(=O)c2nccnc2N)c1C | 155% | – |
| CCOC(=O)C1=C(C)NC(=O)NC1c1ccc(C(=O)OC)cc1 (stereo not drawn) | 48.5% | – |
| Cc1ccc(-c2cc(-c3ccccc3)c(C#N)c(SCCS(=O)Cc3ccccc3)n2)cc1 (stereo not drawn) | -13% | – |

| Structure (SMILES) | activity change, negative = inhibition | Potency |
| --- | --- | --- |
| CCOc1ccccc1OCC(=O)Nc1cccc2ncccc12 | – | 8.91 µM (active) |
| CCOC(=O)c1cc(NC(=O)c2ccc(-c3ccccc3)cc2)ccc1N1CCOCC1 | -4.7% | – |
| CCc1ccc(Nc2nc3ccccc3nc2NS(=O)(=O)c2ccc(F)cc2)cc1 | 4.14% | – |
| C[C@H](NC(=O)C(c1ccccc1)c1ccccc1)C(=O)O | 12.3% | – |
| CCN1CCCC1CNC(=O)c1cccc2c(=O)c(C)c(-c3ccccc3)oc12 (stereo not drawn) | -14.1% | – |
| Fc1ccc(N=Cc2cccc(Oc3ccccc3)c2)c(F)c1F | 8.8% | – |
| O=C(CSc1n[nH]c(-c2cc(Cl)ccc2Cl)n1)N1CCCC1 | 14.1% | – |
| COc1nc2ccccc2nc1N1CCC(C(=O)NCc2ccccc2)CC1 | -6.82% | – |
| CC1CCN(S(=O)(=O)N(C)Cc2ccc3c(c2)OCCO3)CC1 | -4.77% | – |
| [O-]/[N+](=C\c1ccc2ccccc2n1)c1ccccc1 | 204% | – |
| Cc1ccc(NC(=O)c2nc(S(=O)(=O)Cc3cccc(C)c3)ncc2Cl)cc1 | – | 22.4 µM (active) |
| COc1ccc2c(c1OC)C(=O)OC2Nc1nc(-c2ccccc2)cs1 (stereo not drawn) | – | 28.2 µM (active) |
| Cc1nccn1CCc1nc2cc(NC(=O)C(C)C)ccc2n1C | -8.8% | – |
| CCC(C)n1cc(/C=C2\NC(=O)N(CC)C2=O)c2ccccc21 (stereo not drawn) | -13.7% | – |
| O=C(c1ccn(COc2ccccc2)n1)N1CCN(Cc2ccc(Cl)c(Cl)c2)CC1 | -20.2% | – |
| O=C(/C=C/c1ccc(Cl)cc1)OC1CCCCC1=O (stereo not drawn) | 131% | – |
| CCCCN(CCCNC(=O)c1cc(Nc2ccccc2OC)nc2ccccc12)c1ccccc1 | -0.272% | – |
| Cc1cc(C(F)(F)F)nn1Cc1nc2c3c4c(sc3ncn2n1)CCC4 | -9.93% | – |
| O=S(Cc1ccccc1)Cc1cccc(F)c1 (stereo not drawn) | 2.48% | – |
| Cc1ccc(-c2nc(CC(=O)NCc3ccc(Cl)cc3)cs2)o1 | 11% | – |
| CCCNc1c(NC(=O)Nc2ccccc2C)c(=O)oc2ccccc12 | 15.8% | – |
| COc1ccc(/C=C2\CCc3ccccc3C2=O)cc1Br | 203% | – |
